The values that follow come from PubChem BioAssay AID463173 (ICCB-Longwood Screening Facility, Harvard Medical School, 2010).

The whole screen tested about 52,000 compounds, of which about 4,300 (8.3%) were called active. No stated cut-off is given here; in the data, active means survival mostly below about 52% (no sharp cut-off); inactive means mostly above about 56%. This excerpt belongs to a sample that is enriched for actives.

The subject of the assay is DeltatarO mutant. Kind of assay: growth inhibition of S. aureus wild type versus tarO mutant, primary screen, teichoic acid synthesis inhibitors, RN4220, OD600 (AID 463173). The settings on record: OD600, 18 h, stronger effect = lower value, screened at 18.75 µg/mL (by protocol).
In the case of `COc1ccccc1C(=O)Nc1cccc(C(=O)OCc2cc(=O)n3c4c(sc3n2)CCCC4)c1`, the survival was 92% (inactive). `COc1ccc(CN(CCC(c2ccc3c(c2)OCO3)c2ccccc2OC)C(C)=O)cc1` (centres undefined): the survival is 19% (active). The result for `COc1ccccc1-c1noc(-c2ccc(N3CCN(C)CC3)c([N+](=O)[O-])c2)n1` reads 113% (inactive); that for `CCOc1ccc(-n2c(CCC(=O)O)ccc2-c2ccc(Br)cc2)cc1`, 48% (active); that for `COc1ccccc1NC(=O)CCS(=O)(=O)c1cc2c3c(c1)CCN3C(=O)CC2`, 99% (inactive). Next, `CN(Cc1ccccc1)C(=O)Cn1ncc2c3ccccc3n(Cc3cccc(Cl)c3)c2c1=O`: 90% (inactive); `CCOC(=O)c1ccc(NC(=O)CC2C(=O)N(c3ccc(F)cc3)C(=O)N2Cc2cccnc2)cc1` (centres undefined): 95% (inactive).

As to `CC1=Nc2cc(C(=O)NC3CCC(C)CC3)ccc2Sc2c(C)ccc(C)c21` (centres undefined), the survival is 73% (inactive). Take `COC(=O)c1cc2sc(C)cc2n1CC(=O)Nc1ccc(C)c(C)c1`: the survival was 64% (inactive). In the case of `Cc1ccc(CCNC(=O)CCCn2c(=O)c3cccn3c3ccc(F)cc32)cc1`, the survival was 33% (active). Turning to `COc1ccc(C2=Nn3c(nc4sc(C(=O)Nc5cccc(C)c5)c(C)c4c3=O)SC2)cc1`, the survival is 105% (inactive). The result for `COc1ccc(Cl)cc1NC(=O)C(OC)c1ccccc1` (centres undefined) reads 83% (inactive); that for `Cc1ccc(C(=O)Nc2nc3nc(C)cc(=O)n3[nH]2)cc1`, 91% (inactive). Next, `COC(=O)c1nc2n(n1)C(c1cc(OC)ccc1OC)C(C(=O)Nc1ccc(C)cc1C)=C(C)N2` (centres undefined): 79% (inactive); `CN1CCN(C(=O)c2cnn(-c3ccc(F)cc3F)c2C2CCN(C(=O)OC(C)(C)C)CC2)CC1`: 80% (inactive); `O=C(c1ccc2c(c1)N(Cc1ccccc1F)C(=O)c1ccccc1S2(=O)=O)N1CCC(Cc2ccccc2)CC1`: 71% (inactive). The result for `CCC(=O)N1c2ccccc2CC1C(=O)NCCc1ccccc1` (centres undefined) reads 69% (inactive); that for `Cc1cccc(C)c1NC(=O)CSc1ncc2c(n1)-c1ccc(Cl)cc1N(Cc1ccccc1)S2(=O)=O`, 0% (active); that for `COC(=O)c1scc(-c2ccc(C)cc2)c1S(=O)(=O)N1CCN(c2ccc(F)cc2)CC1`, -4% (active). Turning to `Cc1ccc(Cl)cc1N1CCN(C(=O)c2ccc3nc(N4CCC(C)CC4)sc3c2)CC1`, the survival was 29% (active). The result for `CCC(C)Nc1ncnc2c1cnn2-c1ccc(F)cc1` (centres undefined) reads 72% (inactive).

Turning to `COc1ccc(CNC(=O)c2ccc(N3CCCC3)c(NC(=O)NCc3ccc(F)cc3)c2)cc1`, the survival is 93% (inactive). Take `Cc1ccccc1-c1nn2c(=O)cc(CN3CCN(C(=O)c4ccc(C(C)(C)C)cc4)CC3)nc2s1`: the survival was 97% (inactive). As for `CCOc1cccc(C2c3c(oc4ccccc4c3=O)C(=O)N2c2nc(C)c(C(=O)OC)s2)c1` (centres undefined), the survival was 51% (inactive). On to `CCC1CCCCN1CC(=O)Nc1cc(C)c2c(=O)oc3ccccc3c2n1` (centres undefined), for which the survival was 98% (inactive). Regarding `Cc1cccc(-c2noc(CN(C(=O)c3ccccc3Cl)C(C)C)n2)c1`, the survival was 62% (inactive).

Regarding `O=C(Nc1cc2c(cc1C(=O)c1ccccc1)OCCO2)c1ccc(Br)cc1`, the survival was 82% (inactive). In the case of `COc1ccc(CCNC(=O)CSc2ncc3c(n2)-c2cc(Cl)ccc2N(Cc2ccccc2)S3(=O)=O)cc1OC`, the survival is 87% (inactive). Consider `COc1ccc(S(=O)(=O)Nc2ccc(-c3cn4ccsc4n3)cc2)cc1C`, for which the survival was 128% (inactive). Next, `COc1cccc(CN2C(=O)c3ccccc3Sc3ccc(C(=O)NCc4ccccc4)cc32)c1`: 80% (inactive); `Cc1cccc(-c2cc3nc4c(c(N5CCCC5)n3n2)CCCC4)c1`: 123% (inactive); `Cc1cccc(-c2nc(CSCC(=O)N3CCN(c4cccc(C)c4C)CC3)c(C)o2)c1`: 8% (active). With `COc1ccc(Cl)cc1NS(=O)(=O)c1cc(-c2cc(C)no2)ccc1C`, the survival is 87% (inactive). In the case of `COc1cccc(Cc2nc3ccccc3nc2SCC(=O)Nc2cccc(C)c2)c1`, the survival is 94% (inactive).

In the case of `CCOc1ccc(C(=O)Nc2ccc3c(c2)OCCO3)cc1Br`, the survival is 37% (active). In the case of `Cc1cc(C)cc(NC(=O)CSc2nc(-c3ccccc3)c3cc(F)ccc3n2)c1`, the survival was 87% (inactive). In the case of `O=C1N(c2ccccc2)C(=O)N(c2ccccc2)C2c3ccccc3C=CN12` (centres undefined), the survival is 100% (inactive).

On to `CC(=O)c1cccc(NC(=O)c2cnn(-c3cccc(C)c3)c2-n2cccc2)c1`, for which the survival was 99% (inactive). For the compound `FC(F)(F)c1cccc(-c2nnn3c2nc(NC2CCCCC2)c2ccccc23)c1`, the survival is 13% (active). On to `CCc1cccc(C)c1NC(=O)CSc1nnc(CC)n2c1cc1occc12`, for which the survival was 67% (inactive).

With `O=C(COc1ccc2oc3c(c2c1)CCCC3)Nc1ccc(Br)cc1`, the survival is 89% (inactive). As to `CCOC(=O)c1cccc(NC(=O)COc2ccc3c(C)cc(=O)oc3c2)c1`, the survival was 70% (inactive). Take `CCCc1nnc(NC(=O)c2cc(=O)c3ccccc3o2)s1`: the survival is 63% (inactive).

In the case of `CCCCC(=O)Nc1ccc(C(=O)OCc2cc(=O)n3ccsc3n2)cc1`, the survival is 75% (inactive). Regarding `CCc1nn2c(-c3ccco3)ccnc2c1-c1ccccc1`, the survival is 84% (inactive). In the case of `C=CS(=O)(=O)c1ccc(Oc2ccc(S(=O)(=O)C=C)cc2)cc1`, the survival is 103% (inactive). Next, `CCn1c(SCC(N)=O)nc2ccccc21`: 79% (inactive). As to `COc1cccc(-c2nnc(SCC(=O)NC3CCCCC3)o2)c1`, the survival is 73% (inactive). As to `CCc1nnc2c3ccccc3nc(Nc3ccc(F)c(Cl)c3)n12`, the survival is 62% (inactive). The result for `CCC(C)NC(=O)c1cc2c(Cl)nc3ccc(C)cc3c2s1` (centres undefined) reads 65% (inactive); that for `CCC(=O)N1c2ccccc2CC1C(=O)NCCN1CCN(c2cccc(C)c2C)CC1` (centres undefined), 77% (inactive).

Consider `CC1(C)CC2(CC(C)(C)NC(=O)N2)NC(=O)N1`, for which the survival was 89% (inactive). `O=C(Nc1cc(C(F)(F)F)ccc1Cl)c1cc(-c2ccc3c(c2)OCCO3)on1`: the survival was 116% (inactive). Turning to `CCCCCOC(=O)CSc1nc2sc3c(c2c(=O)n1-c1ccccc1)CC(C)(CC)OC3` (centres undefined), the survival was 36% (active). Next, `CCc1ccc(C(=O)CC2(O)C(=O)N(CCc3ccccc3)c3ccc(Cl)cc32)cc1` (centres undefined): 19% (active); `Cc1cc(C)cc(NC(=O)CSc2nc(=O)[nH]c3c2CCC3)c1`: 112% (inactive); `CCOC(=O)c1c(C)[nH]c(CCC(=O)NCc2ccccc2Cl)c1C`: 98% (inactive). With `Cc1ccc(NC(=O)c2cc(S(=O)(=O)NCCC3=CCCCC3)ccc2F)cc1F`, the survival was 115% (inactive).

Take `Cc1ccc(CNC(=O)c2cc(=O)c3cc(C)cc(C)c3o2)cc1`: the survival is 102% (inactive). As for `COc1ccc(CCNC(=O)C(=O)NCC(c2ccco2)S(=O)(=O)c2cccs2)cc1` (centres undefined), the survival is 99% (inactive). In the case of `CCOc1ccc(NC(=O)c2ccc3[nH]c(C)cc(=O)c3c2)cc1`, the survival is 79% (inactive). As to `COCCNC(=O)C1CCN(Cc2cc3ccccc3n2Cc2ccc(C)cc2)CC1`, the survival is 99% (inactive). For `Cc1cc(NC(=O)CCS(=O)(=O)c2cc(Br)cc3c2N(C(=O)C2CC2)CC3)ccc1Br`, the survival was 83% (inactive). The result for `O=C(Nc1ccc(F)c(Cl)c1)N1CC=C(c2c[nH]c3ccccc23)CC1` reads 77% (inactive); that for `N=c1n(CCO)c2ccccc2n1Cc1ccccc1F`, 47% (active); that for `CCc1ccccc1NC(=O)N1CCC(CN2CCc3ccccc3C2)CC1`, 76% (inactive). Next, `CCOc1ccc(-n2c(=O)c3c(C)c(C)sc3n(Cc3ccc(C(C)(C)C)cc3)c2=O)cc1`: 52% (active). `O=c1c2cn[nH]c2nc(SCc2c(F)cccc2F)n1-c1ccc(Cl)cc1`: the survival is 91% (inactive). Take `Cc1cc(C)c2c(=O)cc(C(=O)NCCc3ccc(S(N)(=O)=O)cc3)oc2c1`: the survival was 61% (inactive). With `O=C(Cn1ccc2cc(S(=O)(=O)N3CCCCC3)ccc21)NCc1cccc(Cl)c1`, the survival is 117% (inactive). The result for `CCOc1ccc(NC(c2ccc(Cl)cc2)c2nnc(-c3cccc(F)c3)o2)cc1` (centres undefined) reads 90% (inactive); that for `COc1ccc(-c2cn3c(n2)sc2cc(C(=O)NCCCN4CCCCC4)ccc23)cc1`, 69% (inactive); that for `Cc1ccc(NC(=O)Cn2nnc(C(=O)NCCc3ccccc3)c2N)cc1`, 87% (inactive). Regarding `CCc1ccc(CNC(=O)c2cnc3sc(N4CCCCC4)nn3c2=O)cc1`, the survival was 99% (inactive). Turning to `Cc1ccc(NC(=O)Cn2c(=O)ccc3cc(S(=O)(=O)N4CCCC4)ccc32)cc1N(C)C`, the survival was 32% (active). For `CNC(=O)COc1ccc(NC(=O)c2ccc(-c3nn(C)c(=O)c4ccccc34)cc2)cc1`, the survival was 75% (inactive). On to `COc1cccc(Cn2nnc3c(=O)[nH]c(C4CCN(C(=O)c5ccccc5Cl)CC4)nc32)c1`, for which the survival was 14% (active).

`COc1ccc(N(CC(=O)Nc2cc(OC)cc(OC)c2)S(=O)(=O)c2c(C)noc2C)cc1`: the survival is 45% (active).

For the compound `COc1ccc2c(c1)c1c(c(=O)n(Cc3ccccc3)c(=O)n1CC(=O)Nc1ccc(C)cc1C)n2C`, the survival was -2% (active). For the compound `CCc1c(CN2CCN(c3cccc(C)c3C)CC2)csc1C`, the survival was 76% (inactive).

For `Cc1ccc(Nc2cc(=O)[nH]c(=O)[nH]2)cc1C`, the survival is 72% (inactive). Consider `COc1ccc(CNC(=O)CCCn2nc(C)c3sc4ccccc4c3c2=O)cc1OC`, for which the survival is 87% (inactive). Regarding `CC(=O)N1CCc2cc(Br)cc(S(=O)(=O)N3CCN(c4cccc(C)c4)C(C)C3)c21` (centres undefined), the survival is 74% (inactive). Take `O=C(Cc1cccs1)Nc1c(C(=O)Nc2ccc(F)cc2)oc2ccccc12`: the survival is 94% (inactive). For the compound `COc1ccc(Cl)cc1NC(=O)Cn1ncc2c3ccccc3n(C)c2c1=O`, the survival is 135% (inactive).

In the case of `Cc1ccc2oc(C(=O)Nc3sc4c(c3C(=O)NCc3ccccc3)CCCC4)cc(=O)c2c1`, the survival is 66% (inactive).

Regarding `NC(=O)C1CCN(S(=O)(=O)c2ccc(N3CCCCS3(=O)=O)cc2)CC1`, the survival is 116% (inactive). With `Cn1c(=O)c2c(-c3ccccc3Br)n(CCc3ccccc3)cc2n(C)c1=O`, the survival is 45% (active). Turning to `O=C(CN1C(=O)COc2ccc(S(=O)(=O)N3CCOCC3)cc21)Nc1ccc(F)c(Cl)c1`, the survival is 106% (inactive).
